Laboratory results taken from PubChem BioAssay AID489018 (Southern Research Specialized Biocontainment Screening …, 2010).
In all, about 2,300 compounds went through this assay and about 350 (15%) were called active. Not all results are given here. Entries with a potency or affinity are not part of this list. Values without a mark were called inactive. How the calls were made is not given here.

Assay: HepG2 cell cytotoxicity, dose response, cytotoxicity control for non-replicating M. tuberculosis project (AID 489018);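 further: HepG2 human liver cells; 100% = vehicle-treated cells and 0% = background signal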
Details: series mostly up to 20 µM; viability: at the top concentration

Compound | viability
COc1cccc2cc(-c3nc4ccccc4o3)c(=O)oc12 | 108%
NC(=O)c1ccc(N=Cc2ccc([N+](=O)[O-])s2)cc1 | 108% [at 5 µM]
CCC(C)(C)c1ccc(OCC(=O)Nc2ccncc2)cc1 | 105% [at 5 µM]
Cc1nnc(N/N=C/c2ccc(-c3ccc(Br)cc3)o2)n1N | 98.3%
O=C(Nc1nnc(-c2ccc(Cl)cc2)o1)c1nc2ccccc2s1 | 101%
Cc1ccc2nc(CCc3nc4ccc(C)cc4[nH]3)[nH]c2c1 | 99.9%
O=C(CCNc1ccc(Cl)c(C(F)(F)F)c1)c1ccco1 | 97.3% [at 5 µM]
COc1cccc(-c2cc3nc4c(c(NCC(C)(C)CN(C)C)n3n2)CCCC4)c1 | 87.6%
CN(C)CCNc1c2c(c(C#N)c3nc4ccccc4n13)CCCC2 | 99.8%
CSc1ccc(CNc2ncc(-c3cccc([N+](=O)[O-])c3)n2C)cc1 | 100%
CCCCCCCC(=O)N/N=C(/C)c1c(O)cc(C)oc1=O | 107% [at 5 µM]
CCCCCCCC(=O)NNC(=O)c1ccc(F)cc1 | 97.3% [at 5 µM]
O=C(OCc1c(Cl)cccc1Cl)c1ccccn1 | 103%
COC(=O)COc1cccc(NC(=O)COc2ccccc2)c1 | 98.3% [at 5 µM]
O=C(N/N=C/C(Br)=C/c1ccccc1)c1ccncc1 | 99.2%
O=C(N/N=C/C(Br)=C/c1ccccc1)c1cnccn1 | 95.7%
COc1ccc(NC(=O)CCCN2C(=O)/C(=C\c3ccco3)SC2=S)cc1 | 97.5%
O=c1[nH]c(=O)n(Cc2ccccc2Cl)c(O)c1/C=C1/C=CC=N1 | 96.3%
c1ccc(Nc2nc(Nc3ccccc3)nc(N3CCNCC3)n2)cc1 | 72.8%
COc1ccc(CCOC(=O)c2ccc(N)c([N+](=O)[O-])c2)cc1 | 92.9%
Cc1ccccc1NC(=O)c1nc[nH]c1C(=O)NCc1ccccc1 | 89.2%
O=C(COC(=O)CCc1c[nH]c2ccccc12)Nc1cc([N+](=O)[O-])ccc1Cl | 97.9%
C[C@H](NC(=O)c1[nH]cnc1C(=O)Nc1ccccc1)C(=O)OC(C)(C)C | 108% [at 5 µM]
O=c1c2c(nc3c(-c4ccccc4)c[nH]n13)CCCC2 | 79.2%
Cc1ccc(-c2noc(CCCC(=O)Nc3cccnc3)n2)cc1 | 102% [at 5 µM]

Compound | viability
CCCCNC(=O)COC(=O)c1cc(F)c(F)cc1Cl | 97.4%
O=C(/C=C/Nc1ccccc1O)c1ccco1 | 93.7%
O=C(CCNc1ccc(F)cc1)c1ccco1 | 104% [at 5 µM]
COc1ccc(C(=O)COC(=O)c2ccccc2O)c(OC)c1 | 97.4%
CCCS(=O)(=O)c1nnnn1-c1cccc(OC)c1 | 99.5% [at 5 µM]
CCOC(=O)Cn1cc(C#N)c2cccc(CC)c21 | 95.7%
CCn1c(NC(=O)c2ccccc2)nc2ccccc21 | 81.6%
CCOC(=O)COc1ccc2c(c1)c(C(C)=O)c(C)n2Cc1ccccc1 | 102%
CCOC(=O)C(C)Oc1ccc(OCc2ccccc2)cc1 (centres undefined) | 90.2%
CC(C)(C)NC(=O)c1ccc(NC(=O)c2ccccc2-c2ccccc2C(=O)O)cc1 | 106%
CSc1ccc(N=Nc2c(C)[nH]n(C)c2=O)cc1 | 82.9%
Nc1nc2ccccc2n1CCOc1ccccc1Cl | 77.5%
C/C(=N\NC(=O)c1ccccc1)c1nc2ccccc2n1C | 99.8% [at 5 µM]
C/C(=N\NC(=O)c1ccc([N+](=O)[O-])c(C)c1)c1ccccc1Cl | 93.5%
Cc1ccc(N2NC(=O)/C(=C/C=C/c3ccco3)C2=O)cc1C | 93%
c1ccc(CSc2ccc(-c3ccccn3)nn2)cc1 | 78.7%
COC(=O)/C(=C1/Oc2cc(C)oc(=O)c2S1)C(F)(F)F | 110% [at 5 µM]
Cc1ccc(C)c(-c2nnc(NC(=O)c3ccc([N+](=O)[O-])o3)o2)c1 | 91% [at 5 µM]
O=C(Nc1nc2c(Cl)cccc2s1)c1ccc([N+](=O)[O-])o1 | 90.5%
O=C(Nc1cccc(Cl)c1N1CCCC1)c1ccc([N+](=O)[O-])o1 | 84.4%
O=C(Nc1ccc(S(=O)(=O)N2CCOCC2)cc1)c1ccc([N+](=O)[O-])o1 | 113% [at 5 µM]
O=C(Nc1ccccc1N1CCN(C(=O)c2ccc(Cl)cc2)CC1)c1ccc([N+](=O)[O-])o1 | 77%
O=C(Nc1ccc(Cc2ccncc2)cc1)c1ccc([N+](=O)[O-])o1 | 92.2% [at 5 µM]
O=C(Nc1cccc(S(=O)(=O)N2CCCCC2)c1)c1ccc([N+](=O)[O-])o1 | 71.3% [at 5 µM]
Cc1ccc(-n2nnnc2CNC(=O)c2ccc([N+](=O)[O-])o2)cc1C | 78.6%

Compound | viability
CCNC(=O)COC(=O)c1ccc(-c2nc3ccccc3s2)s1 | 95.6%
O=C(CCN1CCN(C/C=C/c2ccccc2)CC1)Nc1ccc(Cl)cc1 | 74.9%
O=C(COc1ccc(F)cc1)N/N=C/c1cccc2cccnc12 | 111%
CCCn1nnnc1NC(=O)c1ccc2ccccc2c1 | 93.8%
COCCn1c(C)cc(C(=O)COC(=O)c2ccc([N+](=O)[O-])o2)c1C | 103%
CC(=O)Oc1c(-c2ccc(Br)o2)oc2ccccc2c1=O | 96.1%
C=CCn1c(O)c(C2=c3ccccc3=NC2=O)c2ccccc21 | 109% [at 5 µM]
O=C1c2cc([N+](=O)[O-])cc3cc([N+](=O)[O-])cc(c23)C(=O)N1c1ccccn1 | 95.9% [at 5 µM]
CCCCNC(=O)COC(=O)c1cc(Br)ccc1Cl | 101%
O=C(Nc1nc(-c2ccccn2)cs1)c1ccc([N+](=O)[O-])o1 | 110% [at 5 µM]
O=C(Nc1cccnc1)c1ccc(-c2ccc(Cl)cc2)o1 | 101%
Cc1ccc(CNC(=O)c2ccc([N+](=O)[O-])o2)cc1 | 86.4%
O=C(Nc1ncccn1)c1ccc([N+](=O)[O-])o1 | 91%
O=C(Nc1ccccn1)c1ccc([N+](=O)[O-])o1 | 110%
O=C(Nc1nccs1)c1ccc(-c2ccc(Cl)cc2)o1 | 91.2%
CCOC(=O)c1cc(-c2csc(COc3ccc(Cl)cc3)n2)on1 | 96.1%
Cc1cccc(NC(=O)COC(=O)CCc2c[nH]c3ccccc23)c1C | 109%
CC(OC(=O)c1ccc2c(=O)n3c(nc2c1)CCCCC3)C(=O)Nc1ccc(Cl)cn1 (centres undefined) | 97.6%
C=CCn1c(NC(=O)c2ccccc2)nc2ccccc21 | 102% [at 5 µM]
C/C(=N/NC(=O)c1ccncc1)C1=C(O)CC(C)(C)CC1=O | 106% [at 5 µM]
C=Cc1cccc(NC(=O)COc2ccccc2)c1 | 95.6%
Cc1ccc(NCCC(=O)c2cccs2)cc1Cl | 108%
CCOC(=O)COc1ccc2c(c1)c(C(=O)OCC)c(C)n2CC | 102%
NC(N)=Nc1nc(-c2ccccc2)c2ccccc2n1 | 102% [at 5 µM]
Cc1cc(C)c2nc(/N=C(\N)NC(=O)Nc3ccccc3)nc(C)c2c1 | 95.2%

Compound | viability
CCC(CC)c1nnc(NC(=O)c2ccc3ccccc3n2)s1 | 80.1%
Cc1ccc(NC(=O)CO/N=C/c2ccccc2C)c(C)c1 | 92.9%
CCCCCCNC(=O)c1ccc(Br)o1 | 102%
CC(=O)CCC1CC(c2ccc(Cl)cc2)=NO1 (centres undefined) | 100%
COc1cccc2cc(C(=O)NCc3ccc(F)cc3)c(=N)oc12 | 119%
O=[N+]([O-])c1cncc([N+](=O)[O-])c1Nc1ccccc1Cl | 97.8% [at 5 µM]
Cc1cc(Br)ccc1OCC(=O)NNC(=O)c1cnccn1 | 111% [at 5 µM]
Cc1ccc(C(=O)C=CNNC(=O)c2ccccc2)cc1 | 98.9%
Cc1nc(C(=O)Nc2ccccc2)sc1C(=O)Nc1ccccc1 | 91%
CNC(=O)c1[nH]cnc1C(=O)Nc1ccc(Cl)cc1 | 98.1%
O=C(CN1CCOCC1)N/N=C/c1ccc(-c2ccc(Br)cc2)o1 | 96.8%
CCOCC(=O)Nc1ccc(C)c(Cl)c1 | 99.3%
O=C(Nc1ccccc1)c1ccc(Br)o1 | 110% [at 5 µM]
CCC(C)(C)NC(=O)c1ccc(Br)o1 | 110%
O=C(O)CCCCCN1C(=O)/C(=C\c2ccncc2)SC1=S | 90.8%
CCn1c(-c2ccco2)nc2ccccc21 | 101%
COc1cccc(COC(=O)c2sc3nc4n(c(=O)c3c2C)CCC4)c1OC | 106%
Cc1cccc(NC(=O)c2ccc([N+](=O)[O-])s2)n1 | 79.6%
COc1ccc(NC(=O)c2cnc(SC)nc2)cc1 | 87.5%
Cc1ccccc1-n1sc2cc(F)ccc2c1=O | 90.2%
CN(CCCCOc1ccc(F)cc1)Cc1ccccc1 | 102%
O=C(Nc1ccn(Cc2ccccc2)n1)c1ccc(F)cc1 | 107% [at 5 µM]
O=C(CCN1C(=O)S/C(=C\c2ccc(F)cc2)C1=O)Nc1ccc(C(=O)O)c(O)c1 | 102%
FC(F)(Cl)c1nnc2ccc(Cl)nn12 | 78%
Cn1c(SCc2c(F)cccc2Cl)nc2c(c1=O)SCC2 | 92.9%

Compound | viability
O=C(Oc1ccccc1)c1cc2ccccc2o1 | 110% [at 5 µM]
COC(=O)c1ccc2c(c1O)C(=O)c1ccccc1C2=O | 102% [at 5 µM]
COc1ccc(-c2[nH]ncc2CN2CCCCCCC2)c(OC)c1 | 97.7%
Cc1noc2ncnc(Sc3ccccc3Cl)c12 | 111%
O=C(N/N=C/c1ccc(Br)s1)c1ccncc1 | 90%
Cc1ccc(/C=N/NC(=O)c2ccncc2)s1 | 107%
O=C(Nc1nccs1)c1ccc2ccccc2c1 | 91.4%
CC(C)(C)c1ccc(-c2nc(C#N)c(NCCCn3ccnc3)o2)cc1 | 101%
O=[N+]([O-])c1ccc(Nc2ccccc2O)c2nonc12 | 98.6%
O=[N+]([O-])c1ccc(Nc2ccccc2)c2nonc12 | 109%
C#CCSc1nnc(-c2ccc(C)cc2)o1 | 93.6%
c1ccc(CNCCC(Cc2ccccc2)c2ccco2)cc1 (centres undefined) | 76.4%
O=C(Nc1ccc(Cl)cc1Cl)c1cccc(N2C(=O)C=CC2=O)c1 | 99.2%
c1ccc2[nH]c(NC3=NCCC3)nc2c1 | 103%
Cc1cccc(OCCCCc2c(C)n[nH]c2C)c1 | 89.6%
O=C(NC(=S)N1CCN(Cc2ccc3c(c2)OCO3)CC1)c1ccc(Cl)cc1 | 83.1%
C/C(=N\NC(=O)CCCNc1ccc(C)cc1)c1ccccn1 | 76.5% [at 5 µM]
C/C(=N\Nc1ccc(Cl)cc1)c1ccccn1 | 90.1%
COc1ccccc1/C=C/C=N/NC(=O)c1ccncc1 | 96.1%
C/C(=N\Nc1cccc2cccnc12)c1ccccn1 | 82.3%
COc1ccc(C(=O)Nc2ccccc2C(=O)N/N=C/c2ccco2)cc1 | 83%
O=C(N/N=C/c1ccccn1)c1ccccc1 | 87.5%
COc1cc(/C=N/NC(=O)c2ccccn2)ccc1OC(=O)c1cccs1 | 92.5%
O=C(COc1ccc(Cl)cc1)NNC(=O)c1ccccn1 | 105%
